Screening results deposited in PubChem by National Center for Advancing Translational Sciences (NCATS).
Pf growth 48h – inhibits P. falciparum growth in the first generation, 48 h; P. falciparum luciferase growth in erythrocytes, 48 h; Potency, µM (series often up to 28.7 µM), for the others: at the highest dose activity change, negative = inhibition, usual class: inhibitors; 310,000 tested, 5.9% active; AID 504832; also: % is scaled to controls: 0 for no effect and ±100 for the full control effect
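Read-out is firefly luciferase luminescence from an integrated reporter in P. falciparum, so falling signal marks reduced parasite growth. Infected erythrocytes were at 2% hematocrit and 0.1% parasitemia (final) in Albumax-supplemented RPMI 1640.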
VACV mCherry inh – vaccinia inhibition (mCherry reporter); Vaccinia virus mCherry reporter infection, fluorescence; AID 720579; Potency, µM (series often up to 36.5 µM), without a hit: top-dose activity change, negative = inhibition, most hits filed as inhibitors; 310,000 tested, 0.63% active; calls by dose curve; tested in A549 cells; also: % is scaled to controls: 0 for no effect and ±100 for the full control effect; nearly all actives have a fitted effect of over 35% in size
NS1 function inh – blocks influenza NS1 protein function; Potency, µM (top dose mostly 46.1 µM), without a hit: top-dose activity, positive = more growth; 270,000 tested, 0.4% active; AID 2326; calls by dose curve; also: actives are rising curves; nearly all actives have a fitted effect of over 50% in size
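S. cerevisiae expressing influenza A NS1, grown in glucose, washed, then diluted 1:100 into pH 6.0 -URA galactose medium with 23 nl compound. Growth recovery read as OD600; NS1-free strain serves as control.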
Pf growth 96h – P. falciparum growth inhibition at 96 hours | P. falciparum luciferase reporter growth, 96 h | Potency, µM (top dose mostly 28.7 µM), inactives show top-dose activity change, negative = inhibition, most hits filed as inhibitors | 320,000 tested, 6.9% active | AID 504834; also: % is scaled to controls: 0 for no effect and ±100 for the full control effect
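Plates of compound plus infected erythrocytes (2% hematocrit, 0.05% parasitemia final) incubate 96 hours, 37 C, 5% CO2. Detection reagent added; reduced luminescence from the parasites' luciferase reporter flags inhibition.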
HCV inhibitor – inhibitors of hepatitis C virus infection. Huh7.5.1 HCVcc-Cre infection, luciferase reporter, 44 h. AID 651820. 340,000 tested, 3.4% active. Potency, µM (highest dose often 41.8 µM), for inactives: at the highest dose activity change, negative = inhibition, most hits filed as inhibitors; also: % is scaled to controls: 0 for no effect and ±100 for the full control effect
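Antiviral activity was scored by luciferase reporter output from cells infected with HCVcc-Cre (~0.5 moi) in presence of compound, 44 h infection period, cells seeded 1,000/well 4 h prior.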
Vaccinia Venus – inhibitors of vaccinia virus (Venus reporter). AID 720580. Potency, µM (top dose mostly 36.5 µM), for inactives: at the highest dose activity change, negative = inhibition, usual class: inhibitors. 330,000 tested, 0.46% active. Vaccinia virus Venus reporter expression, fluorescence; calls by dose curve; tested in A549 cells; also: % is scaled to controls: 0 for no effect and ±100 for the full control effect; nearly all actives have a fitted effect of over 30% in size
* hit, by the source's call; i = inactive; ? = inconclusive; . = not tested or not shown; ! = a repeat was not active; [ ] = dose if it differs, or a comment. An excerpt weighted towards active compounds, which were near 11% of everything screened. Unless noted, calls follow the shape of the dose curve; as a rule, active = well fitted inhibition curve with a large enough effect; inconclusive = small, poorly fitted or top-dose-only effect, or another doubt; inactive = no such curve, though single readings can be large or run the other way. Potency is read from the fitted curve at half-maximal effect.

SMILES	Pf growth 48h	VACV mCherry inh	NS1 function inh	Pf growth 96h	HCV inhibitor	Vaccinia Venus
O=S(=O)(CCNCc1ccccc1)NC1CCCCC1	.	i	.	.	16%	-5%
Cc1ccc(S(=O)(=O)N2CCC(C(=O)N3CCC[C@H]3C(=O)NCc3ccccc3)CC2)cc1	?	.	-6%	23%	-9%	.
Cc1nn(CC(=O)NCCCN2CCCCC2C)c(=O)c2cccn12 (configuration not stated)	28%	-5%	3%	-6%	21%	-1%
CC1COCC(C)N1C1=C(Cl)C(=O)c2ccccc2C1=O (configuration not stated)	.	-7%	.	.	11µM*	-2%
O=C(NC1CCCCCC1)c1cc2ccccc2oc1=O	293%	i	?	133%	?	-5%
COc1cccc(Nc2nc3ccc(C(=O)c4ccccc4)cc3n3cnnc23)c1	?	.	8%	?	-24%	.
COc1ccc2[nH]c3c(NCCCN4CCCC4=O)ncnc3c2c1	1%	.	9%	5%	12%	.
CC(NC(=O)c1ccc(OC2CCN(Cc3ccccn3)CC2)cc1)c1ccccc1 (configuration not stated)	?	1%	-1%	12µM*	-5%	-3%
CCC(C(=O)NC1CCCC1)N(C(=O)Cn1nnc(-c2cccs2)n1)c1cnc2ccccc2c1 (configuration not stated)	12µM*	.	-26%	-2%	9%	.
COc1ccccc1/C=C/c1nc(S(=O)(=O)c2ccccc2)c(NCCN(C)C)o1	?	.	22%	-30%	-1%	.
Cc1ccccc1SCC(=O)Nc1cc(S(=O)(=O)N2CCOCC2)ccc1N1CCOCC1	8.3µM*	-18%	-17%	?	-13%	-10%
COCCc1ncc(CN2CCC(C(=O)Nc3ccc(-n4cccn4)cc3)CC2)cn1	?	i	-2%	1%	.	-1%
CCCn1nnc(NC(=S)NC(=O)c2ccccc2OC)n1	.	.	.	.	-4%	.
Nc1ccc(-c2nc3ccccc3s2)cn1	275%	-4%	-45%	292%	25µM*	-3%
COc1ccc(CCc2nnc(CCC(=O)NCc3cc(C(C)C)no3)o2)cc1	15%	i	-5%	?	-7%	-16%
CC1CN(S(=O)(=O)c2cccc(C(=O)N(CCc3ccccc3)Cc3ccccc3)c2)CC(C)O1 (configuration not stated)	2.9µM*	-8%	.	?	?	-24%
Cc1nnc2n(Cc3ccccc3)c(=O)c3c4c(sc3n12)COC(C(C)C)C4 (configuration not stated)	?	.	12%	?	2%	-17%
CN(C)c1ccc(/C=C2\CCC/C(=C\c3ccccc3)C2=O)cc1	?	i	5%	?	?	3%
C=CCNC(=S)N/N=C/c1ccc(C)c([N+](=O)[O-])c1	29%	-12%	17%	16%	-26%	-24%
O=C(O)c1ccc(N(Cc2ccccc2)S(=O)(=O)c2ccccc2)cc1	-4%	-17%	4%	9.3µM*!	0%	-3%
O=C(c1cn(-c2ccccc2)nc1-c1ccccc1)N1CCN(c2ccccn2)CC1	?	.	-19%	-19%	10µM*	.
COc1cccc(-n2c(C)cc(/C=C3\C(=N)N4N=C(CC(=O)N5CCOCC5)SC4=NC3=O)c2C)c1	13%	.	2%	-16%	-15%	.
CC1Sc2ccc(S(=O)(=O)CCC(=O)N(C)Cc3ccccc3)cc2NC1=O (configuration not stated)	-1%	.	16%	65%	-24%	.
CC(=O)Nc1ccc(NC(=O)C(C)OC(=O)CSCc2cccc(Cl)c2)cc1 (configuration not stated)	25%	-19%	.	20%	2%	-12%
CCCn1c(SCC(=O)N2c3ccccc3Sc3ccccc32)nc2ccccc21	13µM*	?	18%	3.7µM*	?	-13%
Cc1cccc(C2=NN(c3ccccc3)[C@@H](C(=O)N3CCOC3=O)[C@@H]2c2ccc([N+](=O)[O-])cc2)c1	.	i	.	.	-31%	0%
CC(C)NC(=O)c1ccc2c(=O)n(CC3CCCO3)c(=S)[nH]c2c1 (configuration not stated)	-16%	-4%	.	9.3µM*	-11%	-8%
CCOC(=O)c1c(-c2ccccc2)oc2cc(CN(C)C)c(O)c(CN(C)C)c12	.	.	.	.	10µM*	.
CCOC(=O)c1cnc2ccc(C(=O)OC)cc2c1NCCc1ccc(OC)c(OC)c1	10µM*	-24%	22%	1%	?	-8%
